From PubChem BioAssay (NCATS)
The other results are listed elsewhere or left out. Records with an inconclusive call do not appear. The call rests on the fitted dose curve; in most records, active means well fitted inhibition curve with a large enough effect; inconclusive means small, poorly fitted or top-dose-only effect; inactive means flat fitted curve, though single readings scatter.

These molecules were tested against Fructose-bisphosphate aldolase (Giardia intestinalis (strain ATCC 50803 / WB clone C6)) (UniProt A8B2U2) (assay: qHTS Assay for Inhibitors of Fructose-1,6-bisphosphate Aldolase from Giardia Lamblia: Primary screen confirmation (AID 2787;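 further: aldolase product measured through coupled diaphorase step turning resazurin into fluorescent resorufin; nearly all actives have a fitted effect of over 45% in size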)). Settings: purified Giardia aldolase enzyme activity; series mostly up to 57.5 µM; activity change, negative = inhibition: at the top concentration.
Text: NIH Chemical Genomics Center [NCGC]
NIH Molecular Libraries Probe Production centers Network [MLPCN]
Assay Provider: Osnat Herzberg, University of Maryland
The objective of this project is to obtain compounds that inhibit Giardia lamblia growth. G. lamblia is a human pathogen which afflicts impoverished nations; it is the most common cause of outbreaks of diarrhea in the United States. During the course of our study of potential drug targets in Giardia, we have identified the Class II (Zn2+ functions in electrophilic catalysis) fructose-1,6-bisphosphate aldolase (FBPA) as an excellent candidate for drug targeting. FBPA is a key glycolytic pathway enzyme, essential for G. lamblia survival. The human FBPA belongs to the Class I aldolases, which have a different substrate binding site structure and a radically different catalytic mechanism (employing a lysine-Schiff base intermediate). Therefore, affinity-based or mechanism-based inhibitors of the Giardia FBPA are expected not to interfere with the catalytic function of the human FBPA.
A glyceraldehyde-3-phosphate dehydrogenase/triose phosphate isomerase/NAD/arsenate coupled assay was adapted to the 1536-well HTP format for use in the primary screen. This was done by coupling it to a diaphorase/resazurin/resorufin reaction that can be monitored by fluorescence (excitation, 544 nm; emission, 590 nm). Compounds identified in this screen will be further evaluated by coupling the glycerol-3-phosphate/triose phosphate isomerase/NADH assay to a phenazine methosulfate/tetranitroblue tetrazolium color reaction. False positives due to the dehydrogenases and diaphorase inhibition will be eliminated, and selectivity assay will triage inhibitors of mammalian triose phosphate isomerase and the Class I FBPA. G. lamblia FBPA inhibitors identified by the in vitro analyses will be examined for growth inhibition of Giardia trophozoites, and for cytotoxicity in human cells.
The present assay was used to confirm hits from the primary screen.
Step,Parameter,Value,Description
1,Enzyme reagent,2 uL,40 nM FBPA w/ 30uM ZnCl2
2,Compound,23 nL,3.68 nM-57.5 uM final concentration
3,Time,10 min,RT Incubation
4,Substrate/detection Reagent,2 uL,Substrate + enzyme coupling system + AmpLite Red kit
5,Time,20 min,RT Incubation
6,Detector,525 nm/598 nm (Fluorescence),ViewLux Fluorescence Read (Read 1)
1,Medium-binding black solid-bottom Kalypsys plates. FRD or Kalypsys dispenser, 2 uL of FBPA enzyme. Bottle kept at 4C.
2,Compound Library (10 mM ,1:5 dilution). Pin-transferred for a [final] range of 3.68 nM-57.5 uM.
4,FRD or Kalypsys dispenser, 2 uL of reaction mixture. Bottle kept at 4C and covered in foil to protect from light.
6,ViewLux Protocol 1194; Excitation filter wheel A (525/20 Pol; BODIPY TMR FP), Emission filter wheel B (598/25 S; BODIPY TMR FP S).
Keywords: Fructose-bisphosphate aldolase, FBPA , Giardia lamblia , Giardia, HTS, Inhibitors
On the % scale 0 is the no-effect control and ±100 the full control effect.

Sequence of Fructose-bisphosphate aldolase (Giardia intestinalis (strain ATCC 50803 / WB clone C6)) (A8B2U2 whole entry, looked up): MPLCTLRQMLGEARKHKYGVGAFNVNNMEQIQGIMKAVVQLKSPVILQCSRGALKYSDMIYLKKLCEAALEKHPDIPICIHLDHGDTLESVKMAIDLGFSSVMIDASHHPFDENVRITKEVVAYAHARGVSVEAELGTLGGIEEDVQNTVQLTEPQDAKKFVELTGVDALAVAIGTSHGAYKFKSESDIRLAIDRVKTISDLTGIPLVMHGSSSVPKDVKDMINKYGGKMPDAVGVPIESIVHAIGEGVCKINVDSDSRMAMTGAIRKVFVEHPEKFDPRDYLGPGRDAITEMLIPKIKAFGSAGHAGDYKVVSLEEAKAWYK

Activity change, negative = inhibition, inactive:
Cc1ccc(C(=O)Nc2nnc(C3=COCCO3)o2)cc1C -3.19%, CCN(CC(=O)Nc1ccc(S(=O)(=O)N2CCCC2)cc1)CC(=O)Nc1cccc(OC)c1 5.79%, CCN1CCc2c(C#N)c(NCc3ccccc3)nc(NCCO)c2C1 -29.6%, Cc1cnc(NC(=O)c2ccccn2)s1 -2.43%, Cc1cccc(C)c1OCCN1CCOCC1 1.33%, CN1CCN(CCCCOc2ccccc2-c2ccccc2)CC1 0.01%, COc1cc(CN2CCN(Cc3ccc(C)cc3)CC2)c([N+](=O)[O-])cc1OC -8.67%, O=C(CSc1cccc[n+]1[O-])c1ccc(-c2ccccc2)cc1 1.49%, CC(=O)NC1CCN(CC(=O)Nc2nccs2)CC1 1.61%, CN1C(=O)/C(=C\c2ccc(-c3ccccc3)o2)SC1=S -5.06%, COc1ccc(N=Nc2c(-c3ccc(OC)cc3)[nH]oc2=O)cc1 -5%, CN(C)CCOc1ccc(Cl)cc1C(C)(C)C -11.7%, CCc1ccc2c(c1)C1(NN=C(c3ccccc3)S1)C(=O)N2 (stereo not given) 7.54%, O=C(Nc1ccccc1Cl)O/N=C(/c1ccccc1)c1ccccn1 -7.81%, CC(C)(c1ccccc1)c1ccc(OCCN2CCCC2)cc1 0.817%, O=S(=O)(c1ccc(NC(=S)NN=C(C2CC2)C2CC2)cc1)N1CCOCC1 0.636%, Cn1c(=O)[nH]c(=O)c2c1[nH]c(=S)n2Cc1ccccc1 -3.25%, C=C(C)CNC(=S)N/N=C/c1ccccc1OCC(=O)O 1.59%, CNC(=S)N/N=C/c1ccc(N2CCOCC2)s1 -10.7%, O=C(Nc1nnc(-c2ccco2)o1)c1ccc(S(=O)(=O)N2CCOCC2)cc1 7.15%, O=C(NC(=S)Nc1ncccn1)c1ccccc1Br -17.8%, Cc1nc2ccc(NC(=S)N3CCC(C)CC3)cc2nc1C -29.8%, Oc1ccc2ccccc2c1N=Nc1nccs1 -16.3%, Cc1ccc(OCCCCc2c(C)n[nH]c2C)cc1 -7.21%, C/C(=N\NC(N)=S)c1cccnc1 7.5%, Cc1cc(C)c2c(=O)[nH]c(SCC(=O)Nc3ccc(Br)cc3)nc2n1 6.84%, COc1ccccc1CN1CCN(Cc2cc(OC)c(OC)cc2OC)CC1 0.82%, COc1ccc(Cl)cc1C(=O)NNC(=O)c1nc2nc(C)cc(C)n2n1 15%, O=c1[nH]c(=S)[nH]c2[nH]c(=S)[nH]c12 -17.2%, O=C(CN1CCN(Cc2ccccc2)CC1)Nc1ccc(F)c(F)c1 -1.29%, Cc1csc(NC(=O)CN2CCCCCC2)n1 2.62%, Cn1nnc(NC(=S)NC(=O)c2ccccc2)n1 1.95%, O=C(O)Cn1c(Cc2ccccc2)nc2ccccc21 11.6%, Cc1cc(C)n(-c2ccc(Cl)c(C(=O)O)n2)n1 0.101%, O=C(N/N=C/c1ccccn1)c1cccnc1 2.14%, CSc1n[nH]c(=S)n1N -12.2%, COc1ccc(C(=O)NC(=S)N2CCCCC2c2cccnc2)cc1OC (stereo not given) 5%, O=[N+]([O-])c1ccc2nc(-c3ccccn3)[nH]c2c1 -17.5%, Oc1[nH]c2ccc(Br)cc2c1N=Nc1nn[nH]n1 7.96%, O=C1CCCN1CCCNC(=S)Nc1ccc(F)c(Cl)c1 -3.47%
